Data: PubChem BioAssay AID1159580 (chemical genetic matrix, 2015)
Screen size: about 5,500 compounds; about 2,000 (36%) were called active. Roughly 18% stayed inconclusive and do not appear here. No stated cut-off is given here; in the data, active means normalized growth mostly below about 0.91 (no sharp cut-off); inconclusive means no clear call, values can overlap the other calls; inactive means mostly above about 0.92. The list shows a part of the results.

Assay: chemical genetic growth profiling, strain panel (AID 1159580);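 further: tested at 20 µM; growth read once vehicle control cultures reached saturation at 30 °C; 1 = growth at the plate median or of vehicle wells; lower values mean less growth of the strain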
Conditions: S. cerevisiae deletion strains, growth OD

Measured: normalized growth

O=C(O)CSCC(=O)NC1CCN(Cc2ccccc2)CC1
inactive: locus YAL013W, strain DEP1, hits give low values 1.01 | locus YBR229C, strain ROT2, hits give low values 1.01 | locus YDL101C, strain DUN1, hits give low values 0.997 | locus YDR150W, strain NUM1, hits give low values 1.01 | locus YEL061C, strain CIN8, hits give low values 1.02 | locus YGR078C, strain PAC10, hits give low values 1 | locus YHR030C, strain SLT2, hits give low values 1.08 | locus YHR087W, strain rtc3, hits give low values 0.994 | locus YJR043C, strain POL32, hits give low values 1 | locus YJR075W, strain HOC1, hits give low values 1.01 | locus YLR039C, strain RIC1, hits give low values 1.02 | locus YLR058C, strain SHM2 (second series), hits give low values 0.998 | locus YLR085C, strain ARP6, hits give low values 0.993 | locus YLR262C, strain YPT6, hits give low values 1.05 | locus YML094W, strain GIM5, hits give low values 1.02 | locus YMR219W, strain ESC1, hits give low values 1.01 | locus YMR263W, strain SAP30, hits give low values 0.998 | locus YNL153C, strain GIM3, hits give low values 1.01 | locus YNL298W, strain CLA4 (second series), hits give low values 1.03 | locus YNL322C, strain KRE1, hits give low values 1.02 | locus YNR030W, strain Alg12, hits give low values 1.02 | locus YPL055C, strain LGE1, hits give low values 1.02 | locus YPL241C, strain CIN2, hits give low values 1.04 | locus YPR135W, strain CTF4, hits give low values 1
